Test [1] can be described thus: Nuclear factor erythroid 2-related factor 2/antioxidant responsive element (Nrf2/ARE) small molecule agonists: qHTS cell viability counter screen in human keratinocytes (AID 1919968; active = well fitted curve in the direction sought with a large enough effect in the repeat runs; an effect the other way counts as inactive or inconclusive; note: nearly all actives have a fitted effect of over 55% in size; note: potency is the fitted concentration of half-maximal effect). The method, boiled down:
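Cytotoxicity was multiplexed with the Nrf2/ARE luciferase assay in the same wells. Stably transfected HaCaT keratinocytes were treated with test compounds for 23 h at 37 C. Cell viability was then measured by CellTiter-Fluor fluorescence.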
(In qHTS, concentration-response curves come from the screen itself.)

Test [2] concerns the target Gonadotropin-releasing hormone receptor (Homo sapiens) (UniProt P30968). The test is described as follows: Human gonadotropin-releasing hormone receptor (GnRHR) small molecule agonists, calcium flux assay in GnRHR-HEK293 cells (AID 1920063). Note: nearly all actives have a fitted effect of over 35% in size. Summed up: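 Agonist activity was measured as intracellular calcium flux in HEK293 cells engineered to stably express human GnRHR. After dye loading for 1 hour at 37 C, compounds in DMSO were added and fluorescence was followed for 3 minutes.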
(Calcium flux is commonly read through the fluorescence of an indicator in the cells.)

Test [3] has as its target KiSS-1 receptor (Homo sapiens) (UniProt Q969F8). Put plainly: Human kisspeptin (KISS1R) small molecule agonists, calcium flux assay in KISS1R-HEK293 cells (AID 1920064; active = well fitted curve in the direction sought with a large enough effect in the repeat runs; an effect the other way counts as inactive or inconclusive). Summed up:
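Agonist activity is monitored as intracellular calcium rise in engineered HEK293 cells carrying human KISS1R. Cells are dye-loaded for 1 h at 37 C before compound addition, and fluorescence is recorded for 3 min.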

A short description of test [4]: G protein-coupled receptor (GPCR) small molecule agonists, calcium flux assay: HEK293 wild type cell line counter screen (AID 1920065). The method, boiled down: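 Seed cells, incubate 18 h (37 C, 5% CO2); add calcium dye, 1 h at 37 C; pin-transfer compounds, ATP control or DMSO; read fluorescence 480/540 nm each second for 3 min.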
Test [5] is described as follows: p53 small molecule agonists, cell-based qHTS assay with human liver microsomes (AID 1963577). Summed up: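 p53RE-bla reporter cells were pre-incubated 5 h at 37 C, then treated with compounds plus human liver microsomes (0.5 mg/mL final) and NADPH (0.5 mg/mL final) for 16 h at 37 C. Beta-lactamase activity was read by LiveBLAzer fluorescence after 2 h at room temperature.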

Test [6] in a line: p53 small molecule agonists, cell-based qHTS assay with rat liver microsomes (AID 1963578). The method, boiled down:
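p53RE-bla cells were exposed to compounds together with rat liver microsomes (0.5 mg/mL final) and NADPH (0.5 mg/mL final) for 16 h at 37 C, then read by LiveBLAzer beta-lactamase fluorescence after 2 h at room temperature.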

Test [7] in a line: p53 small molecule agonists, cell-based qHTS assay with human liver microsomes: qHTS cell viability counter screen (AID 1963579). Note: nearly all actives have a fitted effect of over 45% in size. Note: potency is the fitted concentration of half-maximal effect. The method, boiled down:
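p53RE-bla cells (4,000/well) were pre-incubated 5 h at 37 C, then given compounds in DMSO plus human liver microsomes (0.5 mg/mL final) and NADPH (0.5 mg/mL final) for 16 h at 37 C. Viability was read by CellTiter-Glo luminescence.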

The nature of test [8]: p53 small molecule agonists, cell-based qHTS assay with rat liver microsomes: qHTS cell viability counter screen (AID 1963580). Note: nearly all actives have a fitted effect of over 45% in size. Summed up: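 Cytotoxicity counter screen: intracellular ATP measured by CellTiter-Glo luminescence in the same wells as the beta-lactamase reporter read, on HCT-116 p53RE-bla cells exposed 16 h at 37 C to compounds with rat liver microsomes and NADPH, each 0.5 mg/mL final.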

Test [9] can be described thus: p53 small molecule agonists, cell-based qHTS assay: qHTS cell viability counter screen (AID 1963581). Note: nearly all actives have a fitted effect of over 45% in size. Summed up:
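Viability was counter-screened in parallel with the p53 agonist reporter by measuring intracellular ATP luminescence in the same HCT-116 p53RE-bla wells after 16 h compound treatment at 37 C.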

Test [10] is described as follows: p53 small molecule agonists, cell-based qHTS assay (AID 1963582; active = well fitted activation curve with a large enough effect in the signal ratio in the repeat runs, not every such curve was filed as active; the % refers to the signal ratio). The method, boiled down: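 Cells carrying a p53-responsive bla reporter are treated with test compounds for 16 h at 37 C; beta-lactamase activity is then detected with LiveBLAzer B/G FRET substrate after 2 h at room temperature.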
In test [11] the target is 5-hydroxytryptamine receptor 2A (Homo sapiens) (UniProt P28223). Put plainly: 5-hydroxytryptamine receptor 2A (HTR2A) small molecule antagonists, cell-based qHTS assay (AID 1963586). Note: nearly all actives have a fitted effect of over 45% in size. Note: potency is the fitted concentration of half-maximal effect. Summed up: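 CHO cells stably expressing human HTR2A were plated for 18 h at 37 C, then loaded with calcium dye for 1 h. Compounds were preincubated 5 min at room temperature before DOI (4 nM solution) was added. Kinetic fluorescence was read for 3 min.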
Chain of 5-hydroxytryptamine receptor 2A (Homo sapiens) (P28223 whole entry, looked up): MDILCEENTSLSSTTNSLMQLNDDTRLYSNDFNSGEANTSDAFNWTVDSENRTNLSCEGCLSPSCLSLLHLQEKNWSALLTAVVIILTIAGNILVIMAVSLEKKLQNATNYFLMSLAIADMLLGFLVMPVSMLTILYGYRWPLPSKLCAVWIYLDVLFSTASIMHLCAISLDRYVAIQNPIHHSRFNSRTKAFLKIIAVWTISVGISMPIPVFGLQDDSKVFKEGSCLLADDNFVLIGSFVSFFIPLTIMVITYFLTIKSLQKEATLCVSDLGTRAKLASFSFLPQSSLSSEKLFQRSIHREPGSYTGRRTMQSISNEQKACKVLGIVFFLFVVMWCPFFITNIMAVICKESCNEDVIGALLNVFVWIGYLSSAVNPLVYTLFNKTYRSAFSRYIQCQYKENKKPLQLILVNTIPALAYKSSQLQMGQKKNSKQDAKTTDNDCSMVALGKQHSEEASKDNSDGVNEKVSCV

For test [12] the target is unchanged. Put plainly: 5-hydroxytryptamine receptor 2A (HTR2A) small molecule agonists, cell-based qHTS assay (AID 1963587). Note: nearly all actives have a fitted effect of over 30% in size. Note: potency is the fitted concentration of half-maximal effect. Summed up:
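CHO cells stably expressing human HTR2A, plated 18 h, loaded with calcium dye 1 h at 37 C. Agonist mode: compounds added and intracellular calcium fluorescence recorded kinetically for 2 min at 1 sec intervals.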

The target of test [13] is Muscarinic acetylcholine receptor M1 (Homo sapiens) (UniProt P11229). Put plainly: Cholinergic receptor muscarinic 1 (CHRM1) small molecule antagonists, cell-based qHTS assay (AID 1963588). Note: nearly all actives have a fitted effect of over 40% in size. The method, boiled down:
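Compounds were tested at 15 concentrations in three independent runs. Dye-loaded CHRM1-CHO cells were exposed 5 min at room temperature before stimulation by acetylcholine added at 50nM. Intracellular calcium was read kinetically on FDSS for 3 min.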

For test [14] the target is unchanged. The test is described as follows: Cholinergic receptor muscarinic 1 (CHRM1) small molecule agonists, cell-based qHTS assay (AID 1963589). Note: nearly all actives have a fitted effect of over 35% in size. The method, boiled down:
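Cells were plated and incubated 18 h at 37 C/5% CO2, loaded with calcium dye for 1 h at 37 C, then treated with compounds in DMSO. Fluorescence was recorded kinetically at 1 sec intervals.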

Test [15] in a line: cAMP Responsive Elements (CRE) small molecule agonists, cell-based qHTS assay (AID 1963590). The method, boiled down:
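Cells carrying a CRE-driven beta-lactamase reporter (HEK 293T) are seeded, incubated overnight (18 h), and treated with test compounds for 3 h at 37 C; reporter activity is then detected with a FRET substrate after 2 h at room temperature.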

Test [16] in a line: cAMP Responsive Elements (CRE) small molecule antagonists, cell-based qHTS assay (AID 1963591; active = well fitted inhibition curve with a large enough effect in the signal ratio in the repeat runs, not every such curve was filed as active; the % refers to the signal ratio). The method, boiled down: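 Cells (CRE-bla HEK 293T, DMEM with 10% dialyzed FBS and 25 mM HEPES) are seeded and incubated 18 h. Compounds are added with NKH477 agonist at 0.25 uM final for 3 h, then FRET substrate for 2 h.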
Test [17] has as its target Beta-2 adrenergic receptor (Homo sapiens) (UniProt P07550). Put plainly: Adrenergic beta2 receptor (ADRB2) small molecule antagonists, cell-based qHTS assay (AID 1963592). Note: series mostly up to about 92 µM; nearly all actives have a fitted effect of over 50% in size. Summed up:
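Assay format: CHO-ADRB2 cells, 18-20hr seeding at 37C/5% CO2, then compound plus 1nM isoproterenol agonist mix for 0.5hr RT. Homogeneous time-resolved fluorescence cAMP detection after 1hr, expressed as 665/615 nm ratio.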

In test [18] the target is D(2) dopamine receptor (Homo sapiens) (UniProt P14416). Put plainly: Dopamine D2 receptor (DRD2) small molecule agonists, cell-based qHTS assay (AID 1963594). Note: nearly all actives have a fitted effect of over 35% in size. The method, boiled down:
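HEK293 cells stably expressing human DRD2, pre-treated with PDE inhibitor Ro20-1724 (0.1 mM final) and compound 10 min at room temperature, then stimulated with NKH477 (200nM […]) for 30 min. cAMP read by HTRF (665/620 nm).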

Test [19] shares this target. Put plainly: Dopamine D2 receptor (DRD2) small molecule antagonists, cell-based qHTS assay (AID 1963595; active = well fitted inhibition curve with a large enough effect in the signal ratio in the repeat runs, with a control signal flat; the % refers to the signal ratio; note: potency is the fitted concentration of half-maximal effect). Summed up: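 Antagonist mode in DRD2-HEK293 cells: after compound addition with 0.1 mM Ro20-1724, cells received quinpirole (12 nM) and NKH477 (200 nM) for 30 min at room temperature; HTRF cAMP read after 1 h detection.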
Test [20] deals with Beta-2 adrenergic receptor (Homo sapiens) (UniProt P07550). Put plainly: Adrenergic beta2 receptor (ADRB2) small molecule agonists, cell-based qHTS assay (AID 1963593).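 Note: CHO cells stably overexpressing human ADRB2.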 Summed up: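 CHO cells stably over-expressing ADRB2 were plated overnight at 37C, then dosed with compounds plus a stimulation mix containing 100uM IBMX and 25uM Ro-20-1724 for 0.5hr at room temperature. cAMP was measured by HTRF competition, 1hr.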
Chain of Beta-2 adrenergic receptor (Homo sapiens) (P07550 whole entry, looked up): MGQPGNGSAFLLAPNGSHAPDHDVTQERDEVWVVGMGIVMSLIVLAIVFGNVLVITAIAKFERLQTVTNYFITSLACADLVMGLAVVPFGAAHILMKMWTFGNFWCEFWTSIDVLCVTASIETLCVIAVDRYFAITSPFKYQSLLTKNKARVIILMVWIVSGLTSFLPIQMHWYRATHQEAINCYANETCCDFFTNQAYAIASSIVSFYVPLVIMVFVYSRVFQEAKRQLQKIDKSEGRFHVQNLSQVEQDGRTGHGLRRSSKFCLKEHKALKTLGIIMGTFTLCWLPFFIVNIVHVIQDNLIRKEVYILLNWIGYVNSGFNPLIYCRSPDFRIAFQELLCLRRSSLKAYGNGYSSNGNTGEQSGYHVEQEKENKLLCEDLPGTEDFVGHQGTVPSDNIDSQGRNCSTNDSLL

Unmarked numbers belong to inactive results. Results filed as inconclusive are left out. Activity calls are given as the source filed them. Unless noted, calls come from the whole dose curve.

Data on nine compounds can be found in PubChem BioAssay (Tox21).
% is set by controls: 0 for no effect and ±100 for the full control effect.

Chain of Gonadotropin-releasing hormone receptor (Homo sapiens) (P30968 whole entry, looked up): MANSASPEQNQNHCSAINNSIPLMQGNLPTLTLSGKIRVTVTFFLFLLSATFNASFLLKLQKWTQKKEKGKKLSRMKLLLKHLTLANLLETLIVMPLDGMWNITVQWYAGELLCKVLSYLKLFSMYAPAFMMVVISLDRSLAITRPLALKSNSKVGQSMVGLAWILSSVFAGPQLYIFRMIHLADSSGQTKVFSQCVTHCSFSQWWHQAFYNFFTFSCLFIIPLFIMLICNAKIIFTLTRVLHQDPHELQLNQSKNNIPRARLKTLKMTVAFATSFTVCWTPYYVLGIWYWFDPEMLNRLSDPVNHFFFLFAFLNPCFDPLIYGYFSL
Chain of Muscarinic acetylcholine receptor M1 (Homo sapiens) (P11229 whole entry, looked up): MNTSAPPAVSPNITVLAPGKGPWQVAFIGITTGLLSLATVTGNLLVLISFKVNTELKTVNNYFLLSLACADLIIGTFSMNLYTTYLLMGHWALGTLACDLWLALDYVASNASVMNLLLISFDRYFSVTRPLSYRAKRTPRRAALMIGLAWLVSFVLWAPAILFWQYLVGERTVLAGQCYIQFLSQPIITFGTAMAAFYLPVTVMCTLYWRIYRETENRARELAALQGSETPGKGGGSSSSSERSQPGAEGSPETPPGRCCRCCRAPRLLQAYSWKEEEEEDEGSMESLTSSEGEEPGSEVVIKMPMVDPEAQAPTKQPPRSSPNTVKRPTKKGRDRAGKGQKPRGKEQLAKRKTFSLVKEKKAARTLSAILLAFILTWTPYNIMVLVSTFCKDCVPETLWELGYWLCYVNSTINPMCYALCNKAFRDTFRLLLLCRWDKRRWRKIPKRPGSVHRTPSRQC
Chain of KiSS-1 receptor (Homo sapiens) (Q969F8 whole entry, looked up): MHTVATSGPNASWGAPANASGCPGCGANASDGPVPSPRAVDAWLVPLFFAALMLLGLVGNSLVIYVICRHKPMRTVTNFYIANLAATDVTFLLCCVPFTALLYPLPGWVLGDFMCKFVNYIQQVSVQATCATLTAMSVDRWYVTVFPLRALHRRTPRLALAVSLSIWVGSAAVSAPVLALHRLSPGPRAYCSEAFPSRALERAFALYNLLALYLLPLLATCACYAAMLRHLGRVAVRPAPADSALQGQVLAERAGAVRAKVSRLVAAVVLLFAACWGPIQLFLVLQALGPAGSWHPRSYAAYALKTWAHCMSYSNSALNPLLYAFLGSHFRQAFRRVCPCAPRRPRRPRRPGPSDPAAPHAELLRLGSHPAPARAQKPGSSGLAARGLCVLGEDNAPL
Chain of D(2) dopamine receptor (Homo sapiens) (P14416 whole entry, looked up): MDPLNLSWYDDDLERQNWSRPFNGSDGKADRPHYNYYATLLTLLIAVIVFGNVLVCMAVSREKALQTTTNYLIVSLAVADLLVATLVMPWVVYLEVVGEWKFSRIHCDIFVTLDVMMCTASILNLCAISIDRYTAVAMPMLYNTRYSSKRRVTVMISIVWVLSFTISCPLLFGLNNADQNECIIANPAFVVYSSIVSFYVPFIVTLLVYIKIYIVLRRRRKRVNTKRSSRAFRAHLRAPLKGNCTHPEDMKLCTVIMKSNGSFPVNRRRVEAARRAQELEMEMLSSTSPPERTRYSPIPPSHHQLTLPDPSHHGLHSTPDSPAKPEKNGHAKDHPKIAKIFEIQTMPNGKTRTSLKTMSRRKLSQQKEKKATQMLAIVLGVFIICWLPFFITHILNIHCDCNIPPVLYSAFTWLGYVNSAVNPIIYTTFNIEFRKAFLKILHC

Turning to `Oc1ccccc1-c1nnco1`, the Potency result in test [1], in test [2], in test [3], in test [4], in test [5] and in [6] was “inactive” each time. The Potency result in test [7], in [8], in test [9], in test [10], in test [11] and in test [12] was “inactive” each time. Further, the Potency entry in test [13], in test [14], in [15], in test [16], in [17] and in test [18] was “inactive” in each case. The Potency entry in [19] is “inactive”.
Turning to `C=C(C)C(=O)OC`, the Potency entry in test [1], in test [2], in test [3], in test [4], in test [5] and in [6] was “inactive” in each case. In addition, the Potency entry in test [7], in [8], in test [9], in test [10], in test [11] and in [12] was “inactive” throughout. The Potency entry in test [13], in [14], in test [15], in test [17] and in [18] was “inactive” in each case.
Take `Cc1cccc2c1cc1ccc3cccc4ccc2c1c34`: the Potency result in [1], in test [7], in [8], in [9], in test [11] and in [12] was “inactive” each time. The Potency result in [17], in test [20], in [18] and in test [19] was “inactive” throughout.
`CC(C)c1ccc2c(c1)CC[C@H]1[C@](C)(CN)CCC[C@]21C`: the Potency in [1] was 12.2 µM (active); in test [7], 40.8 µM (active); in [11] it was 29.8 µM (active); in test [12] it was 49 µM (active); in [19], 68.6 µM (active). Moreover, the Potency result in test [4], in [5], in [6], in test [13], in test [17] and in test [18] was “inactive” each time.
For the compound `CC(C)OC(=O)OCOP(=O)(CO[C@H](C)Cn1cnc2c(N)ncnc21)OCOC(=O)OC(C)C`, the Potency entry in test [1], in test [2], in [3], in test [4], in [5] and in [6] was “inactive” throughout. Also, the Potency result in test [7], in test [8], in [9], in test [10], in [11] and in [12] was “inactive” throughout. The Potency result in test [13], in test [14], in [15], in test [16], in test [17] and in test [18] was “inactive” each time. Further, the Potency result in [19] was “inactive”.
As to `O=C1CCCC(=O)O1`, the Potency entry in test [1], in [2], in test [3], in [4], in test [5] and in [6] was “inactive” in each case. For the same compound, the Potency result in [7], in test [8], in test [9], in test [10], in [11] and in [12] was “inactive” in each case. For the same compound, the Potency result in test [13], in test [14], in [15], in [17], in test [18] and in test [19] was “inactive” each time.
With `CC(C)NC(=O)c1ccc(C=O)cc1`, the Potency entry in test [1], in test [2], in test [3], in [4], in test [5] and in test [6] was “inactive” each time. Also, the Potency entry in test [7], in [8], in [9], in [10], in test [11] and in [12] was “inactive” throughout. Further, the Potency result in test [13], in test [14], in test [15], in test [16], in [17] and in [18] was “inactive” in each case. Besides, the Potency entry in test [19] is “inactive”.
In the case of `C=C(C)C(=O)OCCCCCCCCCCCCCCCCCC`, the activity change, negative = cytotoxicity in [1] is 0.16% [at 19 µM]; in test [7], -5.03% [at 13.5 µM]; in test [9] it was -0.723% [at 13.5 µM]. Moreover, the activation was 0.174% [at 11.8 µM] in test [4]; -0.137% [at 15.9 µM] in test [12]; 0.19% [at 15.8 µM] in test [14]; -2.05% [at 19 µM] in test [15]; -0.576% [at 19 µM] in test [20]; -1.1% [at 19 µM] in test [18]. Besides, the activity, negative = inhibition in test [13] was -12.8% [at 12.6 µM]. In addition, the figures for the activity change, negative = inhibition in test [16] and in test [19] were -19.6% [at 18.9 µM] and -0.773% [at 18.9 µM], respectively.
Take `Cc1c(Nc2ncccc2C(=O)O)cccc1C(F)(F)F`: the Potency entry in [1], in test [2], in test [3], in [4], in test [5] and in [6] was “inactive” each time. For the same compound, the Potency entry in test [7], in test [8], in test [9], in [10], in test [11] and in [12] was “inactive” in each case. The Potency entry in test [13], in test [14], in test [15], in test [16], in test [17] and in [20] was “inactive” in each case. Further, the Potency entry in test [18] and in test [19] was “inactive” in each case.
